Test results reported in paper PMC5540273 (PLoS ONE, 2017).

Key:
Settings in all cases: concentration: 1 μM, replicates: in singlicate; n = 1
[1] = tested on: T1, ERK1
T1 construct: gene MAPK3

[2] = tested on: T2, ERK2
T2 construct: gene MAPK1

[3] = tested on: T3, ERK3
T3 construct: gene MAPK6

[4] = tested on: T4, ERK4
T4 construct: gene MAPK4

[5] = tested on: T5, ERK5
T5 construct: gene MAPK7

[6] = tested on: T6, ERK8
T6 construct: gene MAPK15

[7] = tested on: ERN1
[8] = tested on: T7, FAK
T7 construct: gene PTK2

[9] = tested on: FER
[10] = tested on: FES
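Further: KINOMEscan kinase panel screen.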

| Compound | %Inh [1] [%] | %Inh [2] [%] | %Inh [3] [%] | %Inh [4] [%] | %Inh [5] [%] | %Inh [6] [%] | %Inh [7] [%] | %Inh [8] [%] | %Inh [9] [%] | %Inh [10] [%] |
| --- | --- | --- | --- | --- | --- | --- | --- | --- | --- | --- |
| O=C(Nc1n[nH]c2nc(-c3ccc(O)cc3)ccc12)C1CC1 [SB-710363] | 0 | 0 | 0 | 0 | 63 | 90.2 | 0 | 0 | 0 | 0 |
| CCc1ccc(-c2ccc3c(c2)-c2c(cnn2C)S(=O)(=O)N3C)cc1 | 4 | 6 | 0 | 0 | 0 | 0 | 0 | 38 | 0 | 0 |
| Nc1ncnc2c1nc(-c1ccccc1)n2-c1ccccc1 [SKF-97293] | 12 | 10 | 0 | 0 | 6 | 13 | 35 | 14 | 8 | 30 |
| Cn1cc(-c2ccc3c(c2)CCN3C(=O)Cc2cccc(F)c2)c2c(N)ncnc21 [GSK2603358] | 0 | 6 | 0 | 26 | 2 | 0 | 3 | 0 | 35 | 0 |
| CN1CCN(CCCNc2nccc(-c3c(-c4ccc(F)cc4)nn4cc(C(F)(F)F)ccc34)n2)CC1 [GW621581] | 0 | 0 | 0 | 5 | 0 | 31 | 0 | 0 | 0 | 0 |
| COC(=O)Nc1nc2ccc(Oc3ccc(NC(=O)Nc4cc(C(F)(F)F)ccc4F)cc3)cc2n1C.Cl [GW692089] | 0 | 0 | 0 | 0 | 0 | 72 | 0 | 0 | 21 | 3 |
| O=C(Nc1cccc(-c2nn3ccccc3c2-c2ccnc(Nc3cccc(C(F)(F)F)c3)n2)c1)c1c(F)cccc1F [GSK292658] | 0 | 0 | 0 | 0 | 0 | 9 | 0 | 0 | 3 | 0 |
| CC(=O)N1CCN(c2ccc(Nc3nccc(-c4sc(C(C)C)nc4-c4cccc(NS(=O)(=O)c5cccc(Cl)c5)c4)n3)cn2)CC1 [GSK1660437] | 0 | 98.8 | 0 | 0 | 0 | 66 | 44 | 3 | 35 | 0 |
| O=c1[nH]cc(-c2ccc(N3CCOCC3)cc2)c2sc(-c3cn[nH]c3)cc12 [GSK2276055] | 0 | 0 | 0 | 19 | 0 | 0 | 11 | 0 | 0 | 0 |
| O=C(Nc1n[nH]c2cc(-c3ccoc3)ccc12)C1CC1 [SB-738481] | 0 | 0 | 0 | 0 | 0 | 84 | 0 | 7 | 0 | 5 |
| O=C(NC1CCN(c2ccnc(Nc3ccc(F)cc3)n2)C1)c1cc2ccccc2s1 (centres unmarked) [GSK1379716] | 4 | 23 | 1 | 31 | 0 | 0 | 0 | 0 | 44 | 12 |
| COc1ccc(CNC(=O)NC2CCN(c3ccnc(Nc4ccc(F)cc4)n3)CC2)cc1 [GSK1379788] | 0 | 0 | 0 | 0 | 0 | 0 | 0 | 0 | 17 | 0 |
| COc1cc(Nc2ncc3c(C)nc(-c4cc5ccccc5[nH]4)n3n2)cc(OC)c1OC [GW869516] | 0 | 0 | 42 | 38 | 7 | 0 | 0 | 6 | 0 | 0 |
| Cl.NC(=O)c1cccc(Nc2nccc(Nc3ccc(Oc4c(Cl)cccc4Cl)c(Cl)c3)n2)c1 [GW659009] | 0 | 0 | 0 | 0 | 0 | 10 | 12 | 0 | 0 | 0 |
| CC(C)(C)c1ccc2nccc(Nc3cccc(O)c3)c2c1 [GW856795] | 0 | 0 | 0 | 0 | 0 | 0 | 66 | 0 | 0 | 0 |
| Oc1cc(Nc2ccnc3cc(I)ccc23)ccc1F [GW552771] | 0 | 0 | 0 | 0 | 0 | 11 | 0 | 0 | 11 | 0 |

| Compound | %Inh [1] [%] | %Inh [2] [%] | %Inh [3] [%] | %Inh [4] [%] | %Inh [5] [%] | %Inh [6] [%] | %Inh [7] [%] | %Inh [8] [%] | %Inh [9] [%] | %Inh [10] [%] |
| --- | --- | --- | --- | --- | --- | --- | --- | --- | --- | --- |
| c1ccc(-c2cnc3nccnn23)cc1 [AH20685] | 8 | 0 | 0 | 0 | 0 | 0 | 0 | 0 | 0 | 11 |
| Cl.Cl.NCC(NCc1ccc(-c2ccnc3[nH]ccc23)s1)c1ccccc1 (centres unmarked) [GSK1321565] | 0 | 0 | 2 | 0 | 2 | 18 | 17 | 19 | 46 | 0 |
| COc1cc(Nc2nccc(-c3c(-c4cccc(NC(=O)c5c(F)cccc5F)c4)nn4ncccc34)n2)cc(OC)c1OC [GSK327238] | 6 | 15 | 3 | 29 | 68 | 0 | 30 | 38 | 77 | 50 |
| CC(C)c1nc(-c2cccc(NS(=O)(=O)c3c(F)cccc3F)c2F)c(-c2ccnc(Nc3ccc(N4CCOCC4)nc3)n2)s1 [GSK2008607] | 0 | 0 | 9 | 42 | 2 | 93.5 | 65 | 32 | 71 | 23 |
| COc1ccc(Nc2nccc(N3CCC(NC(=O)Nc4cccc(OC)c4)C3)n2)cc1 (centres unmarked) [GSK1379742] | 0 | 0 | 9 | 0 | 0 | 36 | 0 | 0 | 26 | 9 |
| CN(c1ccc(NC(=O)Nc2cc(C(F)(F)F)ccc2F)cc1)c1ccnc(Nc2ccc(S(N)(=O)=O)cc2)n1 [GW809893] | 0 | 0 | 0 | 0 | 79 | 98.6 | 5 | 98.8 | 84 | 72 |
| CN(C)S(=O)(=O)c1cc(-c2ccc3nccc(-c4cccc(S(N)(=O)=O)c4)c3c2)cnc1N [GSK1669921] | 3 | 0 | 0 | 0 | 0 | 40 | 8 | 0 | 5 | 14 |
| CN(C)Cc1ccc(-c2ccc3c(Nc4ccc(Oc5ccccn5)cc4)ccnc3c2)o1 [GW567148] | 0 | 0 | 0 | 0 | 0 | 23 | 0 | 0 | 20 | 5 |
| Nc1ncc(-c2ccc3nccc(-c4ccncc4)c3c2)cc1S(=O)(=O)N1CCOCC1 [GSK1627798] | 0 | 0 | 0 | 10 | 0 | 45 | 0 | 2 | 11 | 0 |
| COc1cc2c(cc1OCCN1CCNCC1)ncc1c3ccc(C#N)cc3[nH]c21 | 0 | 0 | 0 | 23 | 15 | 12 | 44 | 10 | 0 | 2 |
| Cn1cc(-c2[nH]c3cc(NC(=O)[C@H](N)C4CCCCC4)cc4c3c2C=NNC4=O)cn1 | 33 | 22 | 0 | 6 | 27 | 55 | 21 | 5 | 13 | 0 |
| Cc1occc1-c1ncc(OC[C@@H](N)Cc2c[nH]c3ccccc23)cc1-c1ccc2[nH]nc(C)c2c1.O=C(O)C(F)(F)F [GSK682037] | 94.1 | 82 | 5 | 15 | 0 | 0 | 6 | 40 | 76 | 47 |
| COc1cccc(-c2ccc3c(NC(=O)C4CC4)n[nH]c3n2)c1 [SB-710903] | 0 | 0 | 0 | 8 | 0 | 11 | 0 | 0 | 0 | 0 |
| C[C@@H](Oc1cc(-n2cnc3cc(-c4ccnc(NCCS(C)(=O)=O)c4)ccc32)sc1C(N)=O)c1ccccc1Cl [GSK907232] | 0 | 0 | 0 | 19 | 0 | 76 | 0 | 0 | 21 | 0 |
| COc1cc(Nc2nccc(N3CCC(NC(=O)Nc4cccc(C(C)=O)c4)C3)n2)cc(OC)c1OC (centres unmarked) [GSK1379753] | 0 | 0 | 9 | 15 | 0 | 0 | 5 | 0 | 22 | 0 |
| CCn1c(-c2nonc2N)nc2c(C#CC(C)(C)O)nc(OC[C@H](N)c3ccccc3)cc21 [GSK943949] | 0 | 3 | 0 | 0 | 0 | 7 | 4 | 0 | 0 | 0 |
